Experimental data as given in PubChem BioAssay (EPA / NIEHS).
Several values for one entry are separate records, joined by “and”; a condition that tells them apart may be missing. Identical values can stand only once. More than one record can exist for a structure, and the calls need not agree. Activity calls are given as the source filed them. The calls were made as follows: active = hit-call score of the fitted dose curve at least 0.9, where 1 is the maximum; inactive = score below 0.9.

Tests used:
[1] = read-out: Interleukin-1 alpha (IL1a), IL1A (gene 3552); assay: BSK_LPS_IL1a: BioMAP Diversity Plus: LPS Assay for Interleukin-1 alpha (IL1a) Biomarker Activity (AID 2283080); details: primary human HUVEC with PBMC; actives raise or lower the signal
Summary of the method: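 Measured: IL-1 alpha via ELISA at 24 h in LPS-activated human umbilical vein endothelium–PBMC co-culture. Baseline: DMSO, bidirectional fitting.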

[2] = read-out: Monocyte Chemoattractant Protein-1 (MCP1), CCL2 (gene 6347); assay: BSK_LPS_MCP1: BioMAP Diversity Plus: LPS Assay for Monocyte Chemoattractant Protein-1 (MCP1) Biomarker Activity (AID 2283081); details: primary human HUVEC with PBMC; actives raise or lower the signal;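 as to AC50: secreted MCP-1 protein quantified by ELISA in culture supernatant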
Summary of the method: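 LPS-stimulated HUVEC/PBMC co-culture; chemical, 24 h; MCP-1 by ELISA; bidirectional fit vs DMSO; cytotoxicity via SRB (0.1% stain, 10% TCA fix, 560 nm) in parallel wells.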

[3] = BSK_LPS_PGE2: BioMAP Diversity Plus: LPS Assay for Prostaglandin E2 (PGE2) Biomarker Activity (AID 2283082); details: primary human HUVEC with PBMC; actives raise or lower the signal;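 as to AC50: secreted prostaglandin E2 measured by ELISA in LPS-stimulated co-culture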
Summary of the method: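 Primary human endothelial cells and blood mononuclear cells, co-cultured with LPS, receive test chemical; PGE2 ELISA follows at 24 h, with SRB-stained parallel cultures flagging cytotoxicity.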

[4] = read-out: Macrophage colony-stimulating factor (MCSF), CSF1 (gene 1435); assay: BSK_LPS_MCSF: BioMAP Diversity Plus: LPS Assay for Macrophage colony-stimulating factor (MCSF) Biomarker Activity (AID 2283083); details: primary human HUVEC with PBMC; actives raise or lower the signal
Summary of the method: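 Compound is added to a human vascular primary co-culture of umbilical vein endothelium and blood mononuclear cells. After 24 h, M-CSF is quantified by ELISA. Signal changes are fitted in both directions against DMSO.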

[5] = read-out: Tissue Factor, F3 (gene 2152); assay: BSK_LPS_TissueFactor: BioMAP Diversity Plus: LPS Assay for Tissue Factor Biomarker Activity (AID 2283084); details: primary human HUVEC with PBMC; actives raise or lower the signal
Summary of the method: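 In this co-culture system of umbilical vein endothelium with PBMC, stimulated with LPS, cell-surface CD142 is detected by ELISA at 24 h. Endpoint values derive from bidirectional fitting, DMSO serving as baseline.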

[6] = read-out: Tumor necrosis factor (Homo sapiens) (UniProt P01375); assay: BSK_LPS_TNFa: BioMAP Diversity Plus: LPS Assay for Tumour Necrosis Factor alpha (TNFa) Biomarker Activity (AID 2283085); details: primary human HUVEC with PBMC; actives raise or lower the signal;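 as to AC50: TNFa protein level quantified by ELISA in the co-culture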
Summary of the method: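 ELISA-based TNFa endpoint in a human endothelial–PBMC co-culture sampled 24 h post-exposure. Curves were fitted in both directions using DMSO as baseline of activity.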

[7] = read-out: Vascular cell adhesion molecule 1 (VCAM1), VCAM1 (gene 7412); assay: BSK_LPS_VCAM1: BioMAP Diversity Plus: LPS Assay for Vascular cell adhesion molecule 1 (VCAM1) Biomarker Activity (AID 2283086); details: primary human HUVEC with PBMC; actives raise or lower the signal
Summary of the method: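 Measured by ELISA: VCAM-1 in LPS-activated HUVEC/PBMC co-cultures 24 h after treatment. Values reflect bidirectional fitting with DMSO as baseline.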

CD38, CD38 (gene 952) = assay: BSK_SAg_CD38: BioMAP Diversity Plus: SAg Assay for CD38 Biomarker Activity (AID 2283087); details: primary human HUVEC with PBMC; actives raise or lower the signal
Summary of the method: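 Measures CD38 on a human endothelial/PBMC co-culture driven by SEB and TSST-1, 24 h after compound exposure, using ELISA with fluorescence detection; DMSO defines baseline for bidirectional curve fitting.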

CD69, CD69 (gene 969) = assay: BSK_SAg_CD69: BioMAP Diversity Plus: SAg Assay for CD69 Biomarker Activity (AID 2283089); details: primary human HUVEC with PBMC; actives raise or lower the signal;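 as to AC50: cell surface CD69 protein quantified by ELISA with fluorescence detection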
Summary of the method: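 Primary human vascular co-culture (umbilical vein endothelium with peripheral blood mononuclear cells) exposed to test chemical for 24 h. CD69 levels quantified by fluorescence ELISA; DMSO served as negative control for bidirectional fitting.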

[8] = read-out: Monocyte Chemoattractant Protein-1 (MCP1), CCL2 (gene 6347); assay: BSK_SAg_MCP1: BioMAP Diversity Plus: SAg Assay for Monocyte Chemoattractant Protein-1 (MCP1) Biomarker Activity (AID 2283090); details: primary human HUVEC with PBMC; actives raise or lower the signal
Summary of the method: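 Values derive from bidirectional fitting of ELISA-measured MCP1 against DMSO controls. Readings were taken 24 h after dosing human vascular endothelial cells co-cultured with peripheral blood mononuclear cells under superantigen stimulation.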

[9] = read-out: E-selectin (Homo sapiens) (UniProt P16581); assay: BSK_SAg_Eselectin: BioMAP Diversity Plus: SAg Assay for Eselectin Biomarker Activity (AID 2283091); details: primary human HUVEC with PBMC; actives raise or lower the signal
Summary of the method: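 Primary human endothelial cells and peripheral blood mononuclear cells were co-cultured and exposed to chemical for 24 hours. E-selectin levels were then quantified by ELISA, with bidirectional curve fitting normalised to DMSO controls.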

[10] = read-out: Monokine induced gamma interferon (MIG), CXCL9 (gene 4283); assay: BSK_SAg_MIG: BioMAP Diversity Plus: SAg Assay for Monokine induced gamma interferon (MIG) Biomarker Activity (AID 2283092); details: primary human HUVEC with PBMC; actives raise or lower the signal
Summary of the method: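 Endothelial cells and PBMC were co-cultured, exposed to test chemicals, and sampled 24 h later. MIG was measured by ELISA, and responses were fitted in both directions relative to DMSO.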

[11] = BSK_SAg_PBMCCytotoxicity: PBMC Cytotoxicity Assessment in the BioMAP Diversity Plus: SAg Assay (AID 2283093); details: primary human HUVEC with PBMC;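 also: fitted both ways against DMSO so a hit may be loss or gain of signal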;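 as to AC50: PBMC superantigen activated with SEB plus TSST-1 one hour after compound addition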
Summary of the method: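 PBMC viability by Alamar Blue reduction, fluorescence read at 546/580 nm after 6 h dye exposure. Cells were dosed 1 h before SEB plus TSST-1 activation (20 ng/mL final each), then held 90 h; endothelial/PBMC human co-culture.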

[12] = read-out: Interleukin-8 (IL8), CXCL8 (gene 3576); assay: BSK_SAg_IL8: BioMAP Diversity Plus: SAg Assay for Interleukin-8 (IL8) Biomarker Activity (AID 2283094); details: primary human HUVEC with PBMC; actives raise or lower the signal
Summary of the method: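 Primary human endothelial cells with PBMC, exposed 24 h; IL-8 determined by ELISA, analysed bidirectionally relative to DMSO.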

[13] = BSK_SAg_Proliferation: Cell Proliferation Assessment in the BioMAP Diversity Plus: SAg Assay (AID 2283095); details: primary human HUVEC with PBMC;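 also: relative cell number as total protein by SRB absorbance in sub-confluent culture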
Summary of the method: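 A human primary co-culture of umbilical vein endothelium and blood mononuclear cells receives compound; relative cell number is quantified at 96 h by SRB staining and 560 nm absorbance, with DMSO-referenced bidirectional curve fitting.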

[14] = BSK_SAg_SRB: Viability Assessment in the BioMAP Diversity Plus: SAg Assay (AID 2283096); details: primary human HUVEC with PBMC;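 also: cells read one day after compound addition; hits may be either gain or loss of signal compared with DMSO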
Summary of the method: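 Compounds were added to a human vascular co-culture of umbilical vein endothelium and PBMC. After 24 h, parallel cultures were fixed with 10% TCA, stained with 0.1% sulforhodamine B and read at 560 nm. Gain or loss of signal was fitted relative to DMSO.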

[15] = BSK_LPS_SRB: Viability Assessment in the BioMAP Diversity Plus: LPS Assay (AID 2283079); details: primary human HUVEC with PBMC;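 also: total protein by sulforhodamine B absorbance as a cytotoxicity measure; measured one day after compound addition; fitted in both directions against DMSO so loss or gain of signal counts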
Summary of the method: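 Overt cytotoxicity was gauged by sulforhodamine B total-protein staining in a primary human vascular endothelial and mononuclear cell co-culture 24 h post-dosing. Activity was fitted in both directions relative to DMSO.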

CD40, CD40 (gene 958) = assay: BSK_SAg_CD40: BioMAP Diversity Plus: SAg Assay for CD40 Biomarker Activity (AID 2283088); details: primary human HUVEC with PBMC; actives raise or lower the signal
Summary of the method: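 Fluorescence ELISA read-out of CD40 from umbilical vein endothelium plus peripheral blood mononuclear cells, sampled 24 h after dosing. Values come from bidirectional curve fitting with DMSO as baseline.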

Measured: AC50

Chain of Tumor necrosis factor (Homo sapiens) (P01375 whole entry, looked up): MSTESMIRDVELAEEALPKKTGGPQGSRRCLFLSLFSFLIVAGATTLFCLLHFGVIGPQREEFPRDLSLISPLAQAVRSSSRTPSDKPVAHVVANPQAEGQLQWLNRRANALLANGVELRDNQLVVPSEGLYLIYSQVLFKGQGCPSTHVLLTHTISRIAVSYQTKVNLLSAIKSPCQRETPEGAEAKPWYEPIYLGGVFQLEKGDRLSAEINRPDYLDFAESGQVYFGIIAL
Chain of E-selectin (Homo sapiens) (P16581 whole entry, looked up): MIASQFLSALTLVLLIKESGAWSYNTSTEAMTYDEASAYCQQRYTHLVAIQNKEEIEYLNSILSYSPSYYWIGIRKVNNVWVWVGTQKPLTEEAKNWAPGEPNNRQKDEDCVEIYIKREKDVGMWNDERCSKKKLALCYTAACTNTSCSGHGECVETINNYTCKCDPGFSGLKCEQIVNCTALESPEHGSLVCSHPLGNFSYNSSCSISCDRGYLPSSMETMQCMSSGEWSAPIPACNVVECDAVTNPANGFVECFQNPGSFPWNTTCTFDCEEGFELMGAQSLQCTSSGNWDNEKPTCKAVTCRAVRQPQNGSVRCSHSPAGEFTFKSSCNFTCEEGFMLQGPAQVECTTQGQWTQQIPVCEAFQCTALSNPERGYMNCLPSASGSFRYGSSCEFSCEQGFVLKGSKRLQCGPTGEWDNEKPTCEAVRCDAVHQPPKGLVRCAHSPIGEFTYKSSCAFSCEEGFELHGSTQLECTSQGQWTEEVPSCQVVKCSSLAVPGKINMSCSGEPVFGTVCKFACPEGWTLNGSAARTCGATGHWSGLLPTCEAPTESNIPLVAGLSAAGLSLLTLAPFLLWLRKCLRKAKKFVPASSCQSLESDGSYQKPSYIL

O=[N+]([O-])c1cc(C(F)(F)F)c(Cl)c([N+](=O)[O-])c1Nc1ncc(C(F)(F)F)cc1Cl
inactive: [6]
active: [1] 1.35 µM and 2.31 µM | [2] 1.52 µM and 3.74 µM | [3] 7.89 µM and 3.71 µM | [4] 1.49 µM and 2.86 µM | [5] 1.44 µM and 2.17 µM | [6] 1.81 µM | [7] 1.5 µM and 2.05 µM | CD38, CD38 (gene 952) 1.35 µM and 2.58 µM | CD69, CD69 (gene 969) 1.91 µM and 3.73 µM | [8] 2.24 µM and 3.79 µM | [9] 1.51 µM and 2.65 µM | [10] 3.49 µM and 2.45 µM | [11] 814 nM and 2.03 µM | [12] 1.81 µM and 3.64 µM | [13] 318 nM and 526 nM | [14] 3.84 µM

CN(C)NC(=O)CCC(=O)O
inactive: all assays above

O=C(O)c1cc(Oc2ccc(C(F)(F)F)cc2Cl)ccc1[N+](=O)[O-]
active: [3] 16.4 µM
not listed: [7]
inactive: all other assays above
